For eight compounds, growth results are on record in PubChem BioAssay (NCI).

Structures are written as SMILES. This is part of a sample that, as a whole, favours compounds with a hit. Of some 83,000 tested, about 20% had one in any assay.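 Step 1: grow cells in 96-well plates. Step 2: add test compound at a single concentration. Step 3: incubate 48 h. Step 4: record percent growth.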 Unmarked numbers belong to inactive results. The source made the active and inactive calls. How the source made its calls: active means growth percent below 10; inactive means the rest.

What all share (test): NCI-60 one-dose screen, 48 h (100 = growth as untreated, 0 = no growth, -100 = all killed)
What all share (settings): 10 µM unless noted

Assay [1] relates to HCT-15 colon.
The test system of assay [2] is HT29 colon.
For assay [3], the system named is SNB-75 CNS.
Assay [4] concerns SNB-19 CNS.
For assay [5], the system named is U251 CNS.
Assay [6] deals with PC-3 prostate.
Assay [7] has as its system SK-MEL-5 melanoma.
Assay [8] deals with UACC-62 melanoma.
Assay [9] has as its system LOX IMVI melanoma.
The subject of assay [10] is SK-MEL-28 melanoma.
The subject of assay [11] is SK-MEL-2 melanoma.
For assay [12], the system named is EKVX NSCLC.
Assay [13] deals with SN12C renal.
For assay [14], the system named is UO-31 renal.
The subject of assay [15] is TK-10 renal.
Assay [16] relates to ACHN renal.
Assay [17] has as its system CAKI-1 renal.
Assay [18] deals with A498 renal.
The test system of assay [19] is MOLT-4 leukemia.
Assay [20] relates to CCRF-CEM leukemia.

In the case of `N/C(=N\C(N)=N\c1nc2ccccc2s1)c1ccc(Cl)cc1`, the growth is 37.1% in [1]; 98.4% in [2]; 99.1% in [3]; 84% in [4]; 26.8% in assay [5]; 43.9% in assay [6]. The growth was 99.7% in assay [7]; 81.9% in assay [8]; 20.8% in assay [9]; 95.5% in assay [10]; 96.8% in assay [11]; 59.8% in assay [12]. Also, the growth in assay [13] is 61.1%; in [14], 73.1%; in assay [15] it was 132%; in assay [16], 62.1%; in [17], 65.1%; in assay [18] it was 74.7%. Moreover, the growth in assay [19] was 74%.

Turning to `CC(=O)OCCCCN1C=C/C(=C\C(=O)n2ccc3ccccc32)c2ccccc21`, the growth in [1] was 101%; in assay [2] it was 113%; in assay [3], 100%; in assay [4], 103%; in [5], 102%; in [6], 101%. Moreover, the growth was 100% in [7]; 89.4% in assay [8]; 99.9% in assay [9]; 111% in assay [10]; 113% in [11]; 75% in assay [12]. The growth in assay [13] was 108%; in assay [14], 71.6%; in assay [15], 147%; in assay [16], 94.8%; in assay [17], 79.8%; in [18], 121%. Moreover, the growth in assay [19] was 98%.

In the case of `COC(=O)CCCNCCCn1ccc2cc(NCc3cccc(-c4ccccc4)c3C)ccc21`, the growth is 55.5% in assay [1]; 90.7% in assay [2]; 68.9% in assay [3]; 82.4% in [4]; 64.8% in assay [5]; 58.4% in assay [6]. Further, the growth in [7] was 92.8%; in assay [8] it was 83.4%; in assay [9], 4.91% (active); in [10], 75.9%; in assay [11], 95.6%; in [12], 73.6%. Moreover, the growth in assay [13] is 73.4%; in assay [14], 54.5%; in assay [15] it was 115%; in assay [16], 77.8%; in assay [17] it was 48.4%; in assay [18] it was 16.4%. Also, the results for the growth in assay [20] and in assay [19] were 33.8% and 49.5%, respectively.

Turning to `C=C(C)[C@@H]1CC[C@]2(C(=O)NC3CCCCC3)CC[C@]3(C)[C@H](CC[C@@H]4[C@@]5(C)CC[C@H](N)C(C)(C)[C@@H]5CC[C@]43C)[C@@H]12`, the growth was 39% in assay [1]; 71.8% in [2]; 83.9% in [3]; 103% in assay [4]; 88.8% in assay [5]; 72.8% in assay [6]. For the same compound, the growth in assay [7] is 92.7%; in assay [8], 104%; in assay [9], -75.1% (active); in [10] it was 109%; in assay [11], 105%; in assay [12], 90.7%. For the same compound, the growth in assay [13] is 102%; in [14], 80.4%; in assay [15], 124%; in assay [16] it was 104%; in [17] it was 65.4%; in assay [18] it was 118%. Also, in assay [19], the growth is 64.5%.

As for `CCc1cc(OC(=O)N2CCN(CCC(C)(COC(C)(C)C)COC(C)(C)C)CC2)ccc1Nc1cc(-c2ccc(-n3cccn3)cc2)[nH]n1`, the growth in assay [1] is 65.9%; in [2], 47.3%; in assay [3] it was 48.7%; in [4], 86.2%; in assay [5] it was 74.9%; in assay [6], 53.9%. The growth in [7] is 90.8%; in assay [8], 85.8%; in [9], 104%; in [10], 96.6%; in assay [11] it was 102%; in assay [12], 66.1%. Besides, the growth in [13] is 62.1%; in assay [14], 81.3%; in assay [15], 103%; in assay [16] it was 81%; in assay [17], 64.9%; in assay [18], 81.2%. The growth in [19] is 52.9%.

Regarding `O=C1Nc2ccccc2/C1=C/c1ccc(OCC(=O)c2ccccc2)cc1`, the growth was 96.8% in [1]; 117% in assay [2]; 73.8% in assay [3]; 94.6% in [4]; 100% in assay [5]; 82.9% in assay [6]. For the same compound, the growth was 97.7% in assay [7]; 87.1% in assay [8]; 94.5% in assay [9]; 100% in [10]; 113% in assay [11]; 100% in assay [12]. Also, the growth in assay [13] was 93.9%; in assay [14], 69.5%; in [15] it was 125%; in assay [16], 96.6%; in [17], 86.9%; in assay [18], 104%. The growth in assay [19] is 97.8%.

For the compound `CC(=C(c1ccc(OCCN(C)C)cc1)c1ccc(OCCN(C)C)cc1)c1ccc(Cl)cc1`, the growth in assay [1] is -79.7% (active); in [2] it was -67.3% (active); in [3], -20.2% (active); in assay [4], -40.9% (active); in assay [5], -60.6% (active); in assay [6], -52.9% (active). Besides, the growth is -95.9% (active) in assay [7]; -67.6% (active) in [8]; -92.8% (active) in assay [9]; -82.6% (active) in [10]; -59.4% (active) in assay [11]; -12.9% (active) in assay [12]. Also, the growth in assay [13] is -33.3% (active); in [14], -64.8% (active); in [15], -72.4% (active); in assay [16], -80.4% (active); in [17], -81.5% (active); in assay [20], -45.2% (active). Also, in assay [19], the growth was -49.7% (active).

Take `CN1CCN(c2ccc(Nc3nc(NCCCNS(=O)(=O)c4ccccc4)c4sccc4n3)cc2)CC1`: the growth in assay [1] is 27.2%; in assay [2] it was -26.7% (active); in assay [3], 89.3%; in [4] it was 56.6%; in [5], 13.2%; in assay [6], 68.9%. Also, the growth in assay [7] was 24.9%; in assay [8] it was 13.2%; in assay [9] it was -22.2% (active); in assay [10] it was -24.3% (active); in [11], 106%; in assay [12] it was 97.6%. Moreover, the growth in assay [13] was 72.7%; in [14], 69.2%; in assay [15] it was 145%; in [16] it was 20.2%; in assay [17], 30.8%; in [20], 37.9%. Further, in [19], the growth was 26%.
